# Columns and labels:
# Experiment in all cases: DAPPL (digital affinity profiling via proximity ligation, sequencing); 10 mM Tris-HCl pH 7.5, 50 mM NaCl, 1 mM DTT, 4% glycerol, room temperature, 30 min; GST-TFs on glutathione beads, 16-mer random dsDNA library, 0.1% formaldehyde crosslink after washing; high values mean tight binding
# FEV = molecular target: T1, FEV (Homo sapiens, UniProt Q99581 1-238); conditions: protein: recombinant; tags: N-terminal GST; dsDNA, one strand shown
# T1 sequence: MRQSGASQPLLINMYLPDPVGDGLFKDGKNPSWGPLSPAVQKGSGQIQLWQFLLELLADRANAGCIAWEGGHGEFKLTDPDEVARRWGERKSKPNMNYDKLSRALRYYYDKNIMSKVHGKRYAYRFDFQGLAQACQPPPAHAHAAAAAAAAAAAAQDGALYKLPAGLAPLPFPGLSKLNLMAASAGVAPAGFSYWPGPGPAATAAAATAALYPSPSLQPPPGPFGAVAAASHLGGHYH
# Outline: (§1)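 In yeast, human transcription factors were expressed with a GST fusion, then pulled down on glutathione beads and given DNA barcodes. Pooled with a tag-only sample, they were exposed to 200 nmole of a 16-mer random double-stranded DNA library (Tris/NaCl/DTT/glycerol buffer, room temperature, 30 min), washed, crosslinked with 0.1% formaldehyde, proximity-ligated using BsaI/T4 ligase for 1 h at 37 °C, PCR-amplified and read on an Illumina NextSeq500. Each hexamer's frequency of reads for a factor, divided by the matching frequency for the tag-only sample, gives the binding signal.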
# ETV5 = ETV5 (Homo sapiens, UniProt P41161 1-510); conditions: protein: recombinant; tags: N-terminal GST; dsDNA, one strand shown
# Outline: as §1
# HSF1 = HSF1 (Homo sapiens, UniProt Q00613 1-529); conditions: protein: recombinant; tags: N-terminal GST; chain copies: 3; dsDNA, one strand shown
# Outline: as §1
# SPIC = molecular target: T2, SPIC (Homo sapiens, UniProt Q8N5J4 1-248); conditions: protein: recombinant; tags: N-terminal GST; dsDNA, one strand shown
# T2 sequence: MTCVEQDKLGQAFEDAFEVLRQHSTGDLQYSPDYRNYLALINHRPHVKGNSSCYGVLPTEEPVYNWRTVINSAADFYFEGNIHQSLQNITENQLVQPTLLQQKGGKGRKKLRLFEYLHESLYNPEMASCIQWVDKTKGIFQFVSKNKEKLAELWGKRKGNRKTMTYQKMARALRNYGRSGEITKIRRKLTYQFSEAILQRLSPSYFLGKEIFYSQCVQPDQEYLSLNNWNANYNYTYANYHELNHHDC
# Outline: as §1
# ELF4 = ELF4 (Homo sapiens, UniProt Q99607 1-663); conditions: protein: recombinant; tags: N-terminal GST; dsDNA, one strand shown
# Outline: as §1
# ELK4 = molecular target: T3, ELK4 (Homo sapiens, UniProt P28324-2 1-405); conditions: protein: recombinant; tags: N-terminal GST; dsDNA, one strand shown
# T3 sequence: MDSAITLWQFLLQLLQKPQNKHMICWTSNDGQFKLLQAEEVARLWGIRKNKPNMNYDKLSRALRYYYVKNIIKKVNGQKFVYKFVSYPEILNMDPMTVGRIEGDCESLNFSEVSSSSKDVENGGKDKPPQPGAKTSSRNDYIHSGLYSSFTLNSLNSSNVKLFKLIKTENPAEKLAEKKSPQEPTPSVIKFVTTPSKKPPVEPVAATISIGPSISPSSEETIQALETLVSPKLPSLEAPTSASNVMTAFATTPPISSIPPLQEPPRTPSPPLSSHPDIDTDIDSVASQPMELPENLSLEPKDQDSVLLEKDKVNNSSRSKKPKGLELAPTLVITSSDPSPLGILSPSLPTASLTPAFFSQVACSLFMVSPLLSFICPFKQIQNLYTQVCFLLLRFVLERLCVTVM
# Outline: as §1
# ETV2 = molecular target: T4, ETV2 (Homo sapiens, UniProt O00321 1-342); conditions: protein: recombinant; tags: N-terminal GST; dsDNA, one strand shown
# T4 sequence: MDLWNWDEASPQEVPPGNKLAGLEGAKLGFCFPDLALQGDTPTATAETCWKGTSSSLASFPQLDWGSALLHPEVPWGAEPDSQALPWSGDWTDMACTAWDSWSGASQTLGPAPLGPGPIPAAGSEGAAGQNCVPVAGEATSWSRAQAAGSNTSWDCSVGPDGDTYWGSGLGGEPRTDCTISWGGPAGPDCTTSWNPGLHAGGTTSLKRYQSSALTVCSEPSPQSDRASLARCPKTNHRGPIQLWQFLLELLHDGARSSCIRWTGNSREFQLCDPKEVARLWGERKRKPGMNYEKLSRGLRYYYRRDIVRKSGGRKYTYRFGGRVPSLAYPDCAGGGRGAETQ
# Outline: as §1
# ELF3 = molecular target: T5, ELF3 (Homo sapiens, UniProt P78545 1-371); conditions: protein: recombinant; tags: N-terminal GST; dsDNA, one strand shown
# T5 sequence: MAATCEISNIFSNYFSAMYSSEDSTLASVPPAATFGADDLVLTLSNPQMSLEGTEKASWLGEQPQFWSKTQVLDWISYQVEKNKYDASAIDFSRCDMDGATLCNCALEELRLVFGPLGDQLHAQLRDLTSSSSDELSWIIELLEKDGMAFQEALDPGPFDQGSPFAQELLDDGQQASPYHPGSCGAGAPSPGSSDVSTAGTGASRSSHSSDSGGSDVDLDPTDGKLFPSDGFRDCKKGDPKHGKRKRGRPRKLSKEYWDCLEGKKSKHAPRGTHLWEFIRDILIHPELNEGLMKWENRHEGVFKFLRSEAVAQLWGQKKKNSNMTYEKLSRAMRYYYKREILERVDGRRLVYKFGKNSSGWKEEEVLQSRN
# Outline: as §1
# CRX = CRX (Homo sapiens, UniProt O43186 1-299); conditions: protein: recombinant; tags: N-terminal GST; dsDNA, one strand shown
# Outline: as §1
# ETV1 = ETV1 (Homo sapiens, UniProt P50549 1-477); conditions: protein: recombinant; tags: N-terminal GST; dsDNA, one strand shown
# Outline: as §1
# ERF = molecular target: T6, ERF (Homo sapiens, UniProt P50548 1-548); conditions: protein: recombinant; tags: N-terminal GST; dsDNA, one strand shown
# T6 sequence: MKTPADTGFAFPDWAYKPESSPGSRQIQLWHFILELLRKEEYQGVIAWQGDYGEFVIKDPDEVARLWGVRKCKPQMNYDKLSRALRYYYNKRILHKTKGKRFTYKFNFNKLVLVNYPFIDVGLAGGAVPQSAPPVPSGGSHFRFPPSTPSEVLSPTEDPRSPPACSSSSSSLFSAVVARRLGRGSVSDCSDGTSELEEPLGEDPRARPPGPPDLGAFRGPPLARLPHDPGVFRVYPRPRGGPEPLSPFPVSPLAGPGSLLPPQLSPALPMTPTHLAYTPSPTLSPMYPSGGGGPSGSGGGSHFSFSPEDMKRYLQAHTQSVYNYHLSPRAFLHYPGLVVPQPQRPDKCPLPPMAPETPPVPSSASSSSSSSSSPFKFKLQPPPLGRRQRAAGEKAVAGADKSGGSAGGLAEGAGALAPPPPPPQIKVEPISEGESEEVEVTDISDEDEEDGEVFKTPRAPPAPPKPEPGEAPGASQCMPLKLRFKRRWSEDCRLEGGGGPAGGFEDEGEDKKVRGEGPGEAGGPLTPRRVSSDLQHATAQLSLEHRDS
# Outline: as §1
# ETV3L = molecular target: T7, ETV3L (Homo sapiens, UniProt Q6ZN32 1-361); conditions: protein: recombinant; tags: N-terminal GST; dsDNA, one strand shown
# T7 sequence: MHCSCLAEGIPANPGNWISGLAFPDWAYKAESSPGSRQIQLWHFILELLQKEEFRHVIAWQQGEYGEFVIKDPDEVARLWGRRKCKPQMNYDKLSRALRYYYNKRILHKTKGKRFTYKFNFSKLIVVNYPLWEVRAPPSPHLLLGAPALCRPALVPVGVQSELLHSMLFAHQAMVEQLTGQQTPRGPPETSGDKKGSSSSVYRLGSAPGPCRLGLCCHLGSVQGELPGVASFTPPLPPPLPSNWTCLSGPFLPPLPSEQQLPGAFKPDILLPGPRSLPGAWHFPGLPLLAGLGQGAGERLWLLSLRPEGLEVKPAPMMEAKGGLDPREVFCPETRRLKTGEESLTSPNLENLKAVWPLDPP
# Outline: as §1
# ETS2 = molecular target: T8, ETS2 (Homo sapiens, UniProt P15036 1-469); conditions: protein: recombinant; tags: N-terminal GST; dsDNA, one strand shown
# T8 sequence: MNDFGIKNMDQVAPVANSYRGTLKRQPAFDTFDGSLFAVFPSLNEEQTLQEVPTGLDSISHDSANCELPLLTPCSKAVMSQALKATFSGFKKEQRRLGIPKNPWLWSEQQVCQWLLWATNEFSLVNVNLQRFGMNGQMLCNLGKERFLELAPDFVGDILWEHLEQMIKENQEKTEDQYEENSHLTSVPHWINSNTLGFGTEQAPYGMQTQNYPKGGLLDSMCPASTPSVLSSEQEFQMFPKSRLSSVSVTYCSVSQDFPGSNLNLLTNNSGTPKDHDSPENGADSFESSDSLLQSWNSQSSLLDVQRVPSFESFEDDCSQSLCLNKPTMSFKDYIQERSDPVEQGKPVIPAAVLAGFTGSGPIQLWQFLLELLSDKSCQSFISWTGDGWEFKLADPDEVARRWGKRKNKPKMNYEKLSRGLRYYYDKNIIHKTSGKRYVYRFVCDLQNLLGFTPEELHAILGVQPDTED
# Outline: as §1
# SPDEF = molecular target: T9, SPDEF (Homo sapiens, UniProt O95238 1-335); conditions: protein: recombinant; tags: N-terminal GST; dsDNA, one strand shown
# T9 sequence: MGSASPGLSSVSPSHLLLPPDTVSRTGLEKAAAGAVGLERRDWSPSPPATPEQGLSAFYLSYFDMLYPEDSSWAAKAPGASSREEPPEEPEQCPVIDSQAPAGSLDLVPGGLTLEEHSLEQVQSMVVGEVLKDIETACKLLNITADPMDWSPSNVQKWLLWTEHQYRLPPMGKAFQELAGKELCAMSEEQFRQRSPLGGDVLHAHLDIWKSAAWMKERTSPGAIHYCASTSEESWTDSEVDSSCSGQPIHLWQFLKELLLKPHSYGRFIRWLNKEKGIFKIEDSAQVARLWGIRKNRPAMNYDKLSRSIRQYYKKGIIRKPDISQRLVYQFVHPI
# Outline: as §1
# ETV7 = molecular target: T10, ETV7 (Homo sapiens, UniProt Q9Y603 1-341); conditions: protein: recombinant; tags: N-terminal GST; dsDNA, one strand shown
# T10 sequence: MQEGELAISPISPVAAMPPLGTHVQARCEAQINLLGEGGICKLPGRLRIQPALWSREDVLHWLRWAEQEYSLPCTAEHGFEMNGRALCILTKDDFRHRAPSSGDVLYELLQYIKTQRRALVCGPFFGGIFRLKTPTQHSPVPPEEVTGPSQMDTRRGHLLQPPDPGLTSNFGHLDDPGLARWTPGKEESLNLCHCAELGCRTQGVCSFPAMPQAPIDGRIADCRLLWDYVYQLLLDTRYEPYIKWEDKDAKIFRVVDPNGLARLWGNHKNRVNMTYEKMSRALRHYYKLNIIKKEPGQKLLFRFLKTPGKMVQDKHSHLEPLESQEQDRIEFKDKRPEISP
# Outline: as §1
# ELF5 = molecular target: T11, ELF5 (Homo sapiens, UniProt Q9UKW6-2 1-255); conditions: protein: recombinant; tags: N-terminal GST; dsDNA, one strand shown
# T11 sequence: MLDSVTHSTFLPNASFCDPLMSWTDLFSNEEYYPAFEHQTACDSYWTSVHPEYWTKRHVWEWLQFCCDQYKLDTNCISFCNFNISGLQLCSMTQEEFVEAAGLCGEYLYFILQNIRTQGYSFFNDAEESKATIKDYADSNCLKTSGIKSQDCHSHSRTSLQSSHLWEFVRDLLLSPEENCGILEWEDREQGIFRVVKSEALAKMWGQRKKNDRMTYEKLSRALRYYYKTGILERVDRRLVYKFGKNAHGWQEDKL
# Outline: as §1
# ETV3 = molecular target: T12, ETV3 (Homo sapiens, UniProt P41162-2 1-143); conditions: protein: recombinant; tags: N-terminal GST; dsDNA, one strand shown
# T12 sequence: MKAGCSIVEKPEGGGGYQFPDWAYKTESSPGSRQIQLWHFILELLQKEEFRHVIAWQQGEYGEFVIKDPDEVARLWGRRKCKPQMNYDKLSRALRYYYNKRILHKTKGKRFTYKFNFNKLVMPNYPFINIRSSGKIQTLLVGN
# Outline: as §1
# ETV6 = ETV6 (Homo sapiens, UniProt P41212 1-452); conditions: protein: recombinant; tags: N-terminal GST; dsDNA, one strand shown
# Outline: as §1
# ETV5, sequence (P41161 whole entry): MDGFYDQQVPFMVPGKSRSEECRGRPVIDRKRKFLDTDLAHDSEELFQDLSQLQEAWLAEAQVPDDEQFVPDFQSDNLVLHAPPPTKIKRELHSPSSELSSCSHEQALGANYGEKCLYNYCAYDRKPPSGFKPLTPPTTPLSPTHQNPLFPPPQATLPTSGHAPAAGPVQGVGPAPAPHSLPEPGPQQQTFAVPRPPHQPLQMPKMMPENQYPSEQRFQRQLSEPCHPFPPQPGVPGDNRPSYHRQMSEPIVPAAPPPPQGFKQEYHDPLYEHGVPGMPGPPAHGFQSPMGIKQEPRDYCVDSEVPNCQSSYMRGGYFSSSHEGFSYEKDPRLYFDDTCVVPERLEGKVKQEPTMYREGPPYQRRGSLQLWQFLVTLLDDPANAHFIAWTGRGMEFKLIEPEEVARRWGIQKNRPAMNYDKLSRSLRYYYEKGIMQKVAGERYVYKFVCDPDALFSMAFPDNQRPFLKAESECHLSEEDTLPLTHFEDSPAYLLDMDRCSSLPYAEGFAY
# CRX, sequence (O43186 whole entry): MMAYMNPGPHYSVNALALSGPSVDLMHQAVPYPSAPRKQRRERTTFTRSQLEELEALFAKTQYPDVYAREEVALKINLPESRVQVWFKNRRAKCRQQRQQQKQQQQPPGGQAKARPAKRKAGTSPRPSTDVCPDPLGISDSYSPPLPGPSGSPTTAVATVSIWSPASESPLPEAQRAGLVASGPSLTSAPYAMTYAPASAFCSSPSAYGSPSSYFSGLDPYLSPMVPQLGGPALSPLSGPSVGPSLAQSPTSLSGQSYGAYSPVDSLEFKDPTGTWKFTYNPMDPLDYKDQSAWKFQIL
# ETV6, sequence (P41212 whole entry): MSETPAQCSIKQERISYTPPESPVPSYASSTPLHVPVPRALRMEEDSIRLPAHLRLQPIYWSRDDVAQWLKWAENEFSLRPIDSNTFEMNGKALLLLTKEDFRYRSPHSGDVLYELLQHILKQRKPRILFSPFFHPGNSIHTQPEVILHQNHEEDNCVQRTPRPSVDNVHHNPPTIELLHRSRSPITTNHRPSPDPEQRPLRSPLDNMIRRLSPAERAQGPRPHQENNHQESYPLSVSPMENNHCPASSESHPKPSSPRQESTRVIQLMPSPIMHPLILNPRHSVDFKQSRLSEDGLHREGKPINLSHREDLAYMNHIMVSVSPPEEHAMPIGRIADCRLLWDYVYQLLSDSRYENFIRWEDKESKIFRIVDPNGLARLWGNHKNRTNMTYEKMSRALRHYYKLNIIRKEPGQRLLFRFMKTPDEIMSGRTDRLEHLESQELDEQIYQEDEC
# ETV1, sequence (P50549 whole entry): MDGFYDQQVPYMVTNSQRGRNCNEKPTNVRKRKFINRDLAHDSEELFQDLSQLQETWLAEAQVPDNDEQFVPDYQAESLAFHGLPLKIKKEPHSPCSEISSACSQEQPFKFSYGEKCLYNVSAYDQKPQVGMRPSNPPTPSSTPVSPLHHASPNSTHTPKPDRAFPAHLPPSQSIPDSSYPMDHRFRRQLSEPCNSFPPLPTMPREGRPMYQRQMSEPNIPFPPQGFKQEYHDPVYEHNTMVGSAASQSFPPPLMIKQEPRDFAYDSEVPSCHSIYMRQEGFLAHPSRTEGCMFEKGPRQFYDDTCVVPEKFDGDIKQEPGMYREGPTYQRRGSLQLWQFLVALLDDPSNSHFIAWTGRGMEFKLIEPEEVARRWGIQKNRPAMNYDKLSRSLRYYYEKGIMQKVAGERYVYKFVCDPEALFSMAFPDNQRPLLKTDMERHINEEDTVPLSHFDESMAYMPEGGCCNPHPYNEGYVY
# HSF1, sequence (Q00613 whole entry): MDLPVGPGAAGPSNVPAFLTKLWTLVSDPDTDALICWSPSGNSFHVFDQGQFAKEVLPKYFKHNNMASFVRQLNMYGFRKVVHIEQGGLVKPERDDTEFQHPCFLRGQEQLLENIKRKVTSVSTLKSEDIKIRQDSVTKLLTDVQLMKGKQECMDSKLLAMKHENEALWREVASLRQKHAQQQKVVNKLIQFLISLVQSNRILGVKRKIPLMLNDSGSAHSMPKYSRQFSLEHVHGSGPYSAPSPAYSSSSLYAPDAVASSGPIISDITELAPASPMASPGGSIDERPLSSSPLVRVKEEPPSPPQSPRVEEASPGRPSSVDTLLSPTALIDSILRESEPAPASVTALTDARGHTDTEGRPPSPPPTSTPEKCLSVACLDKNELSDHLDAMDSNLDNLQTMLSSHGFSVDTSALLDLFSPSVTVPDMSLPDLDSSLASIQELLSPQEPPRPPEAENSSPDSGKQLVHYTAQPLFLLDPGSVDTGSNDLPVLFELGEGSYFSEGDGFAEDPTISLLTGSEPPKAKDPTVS
# ELF4, sequence (Q99607 whole entry): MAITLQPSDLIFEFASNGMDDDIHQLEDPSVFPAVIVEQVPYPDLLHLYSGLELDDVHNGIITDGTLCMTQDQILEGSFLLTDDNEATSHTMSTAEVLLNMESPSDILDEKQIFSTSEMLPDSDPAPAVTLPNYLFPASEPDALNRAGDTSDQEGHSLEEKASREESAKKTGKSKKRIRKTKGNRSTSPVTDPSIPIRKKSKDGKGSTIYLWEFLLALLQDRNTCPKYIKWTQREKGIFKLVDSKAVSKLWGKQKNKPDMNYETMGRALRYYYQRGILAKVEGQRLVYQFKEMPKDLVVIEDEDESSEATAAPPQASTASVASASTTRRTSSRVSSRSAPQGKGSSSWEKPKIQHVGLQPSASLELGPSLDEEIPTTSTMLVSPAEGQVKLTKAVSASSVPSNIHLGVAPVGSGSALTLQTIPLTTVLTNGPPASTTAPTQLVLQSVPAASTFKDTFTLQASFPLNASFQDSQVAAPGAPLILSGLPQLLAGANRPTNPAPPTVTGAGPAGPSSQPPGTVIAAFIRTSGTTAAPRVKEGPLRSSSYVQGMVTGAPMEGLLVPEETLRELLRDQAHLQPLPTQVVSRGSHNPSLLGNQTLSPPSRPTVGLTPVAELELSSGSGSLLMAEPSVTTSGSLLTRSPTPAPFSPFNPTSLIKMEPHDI
sequence,measurement,setting,value
TATGGT,binding signal,FEV,"1.24 fold enrichment (6-mer frequency, TF over GST control)"
same,binding signal,ETV5,"1.38 fold enrichment (6-mer frequency, TF over GST control)"
same,binding signal,HSF1,"1.16 fold enrichment (6-mer frequency, TF over GST control)"
same,binding signal,SPIC,"1.49 fold enrichment (6-mer frequency, TF over GST control)"
same,binding signal,ELF4,"1.34 fold enrichment (6-mer frequency, TF over GST control)"
same,binding signal,ELK4,"1.44 fold enrichment (6-mer frequency, TF over GST control)"
same,binding signal,ETV2,"1 fold enrichment (6-mer frequency, TF over GST control)"
same,binding signal,ELF3,"1.5 fold enrichment (6-mer frequency, TF over GST control)"
same,binding signal,CRX,"1.29 fold enrichment (6-mer frequency, TF over GST control)"
same,binding signal,ETV1,"1.27 fold enrichment (6-mer frequency, TF over GST control)"
same,binding signal,ERF,"1.18 fold enrichment (6-mer frequency, TF over GST control)"
same,binding signal,ETV3L,"1.24 fold enrichment (6-mer frequency, TF over GST control)"
same,binding signal,ETS2,"1.33 fold enrichment (6-mer frequency, TF over GST control)"
same,binding signal,SPDEF,"1.35 fold enrichment (6-mer frequency, TF over GST control)"
same,binding signal,ETV7,"1.21 fold enrichment (6-mer frequency, TF over GST control)"
same,binding signal,ELF5,"1.24 fold enrichment (6-mer frequency, TF over GST control)"
same,binding signal,ETV3,"1.34 fold enrichment (6-mer frequency, TF over GST control)"
same,binding signal,ETV6,"1.24 fold enrichment (6-mer frequency, TF over GST control)"

# From publication PMC7862700, “An all-to-all approach to the identification of sequence-specific readers for epigenetic DNA modifications on cytosine”
